From PubChem BioAssay
Records with an inconclusive call do not appear. The source made the active and inactive calls.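 The calls were made as follows, unless noted: active = normalized viability below 100% at a tested concentration; inactive = the rest.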

Key:
[1] = growth inhibition of DIPG glioma cells, dose response, cell-based, SU-DIPG-XVII, MIPE5.0, CellTiter-Glo, qHTS (AID 1347060; cut-off not given, nearly all actives have AC50 up to about 26 µM;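 as to AC50: cells exposed to compound for 48 hours before viability readout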); details: SU-DIPG-XVII viability, CellTiter-Glo ATP luminescence
[2] = growth inhibition of DIPG glioma cells, dose response, cell-based, SU-DIPG-XIII, MIPE4.0, CellTiter-Glo, qHTS (AID 1347061; cut-off not given, nearly all actives have AC50 up to about 37 µM;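 also: cells exposed to compound for 48 hours before readout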); details: SU-DIPG-XIII viability, CellTiter-Glo ATP luminescence
[3] = growth inhibition of DIPG glioma cells, dose response, cell-based, JHH-DIPG-1, MIPE4.0, CellTiter-Glo, qHTS (AID 1347062; cut-off not given, nearly all actives have AC50 up to about 27 µM;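 as to AC50: cells exposed to compound for two days before readout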); details: JHH-DIPG-1 viability, CellTiter-Glo ATP luminescence
[4] = growth inhibition of DIPG glioma cells, dose response, cell-based, SU-DIPG-IV, MIPE4.0, CellTiter-Glo, qHTS (AID 1347063; cut-off not given, nearly all actives have AC50 up to about 30 µM;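 also: compound exposure lasted 48 hours before the viability readout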); details: SU-DIPG-IV viability, CellTiter-Glo ATP luminescence
[5] = growth inhibition of DIPG glioma cells, dose response, cell-based, SU-DIPG-XIII, MIPE5.0, CellTiter-Glo, qHTS (AID 1347064; cut-off not given, nearly all actives have AC50 up to about 23 µM;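 as to AC50: cells exposed to compound for 48 hours before the viability read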); details: SU-DIPG-XIII viability, CellTiter-Glo ATP luminescence
[6] = viability loss in pontine glioma line – cell-based, SU-DIPG-XXV, MIPE5.0, CellTiter-Glo, qHTS, dose response (AID 1347065; cut-off not given, nearly all actives have AC50 up to about 26 µM;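 also: cells exposed to compound for 48 hours before ATP readout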); details: CellTiter-Glo ATP luminescence
[7] = SU-DIPG-VI glioma cell viability, MIPE4.0 library, CellTiter-Glo luminescence, qHTS (AID 1347066; cut-off not given, nearly all actives have AC50 up to about 30 µM;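 also: cells exposed to compound for 48 hours before readout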); details: CellTiter-Glo ATP luminescence
[8] = JHH-DIPG-1 glioma cell viability, MIPE5.0 library, CellTiter-Glo luminescence, qHTS (AID 1347067; cut-off not given, nearly all actives have AC50 up to about 26 µM;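 also: cells exposed to compound for 48 hours before readout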); details: JHH-DIPG-1 glioma viability, CellTiter-Glo ATP luminescence
[9] = SU-DIPG-XXV glioma cell viability, MIPE5.0 library, qHTS (AID 1347068; cut-off not given, nearly all actives have IC50 up to about 30 µM;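 as to IC50: cells exposed to compound for 48 hours before viability readout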)
[10] = sensitizers of A549 cells to miR-34 induction, primary screen, imaging, A549 dox-inducible miR-34, nuclei and caspase counts (AID 1347080;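 active = compounds whose cell count with miR-34 switched on is under 0.7 times the count with it off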); details: A549 miR-34 inducible, Hoechst nuclei count, 48 h
[11] = survival rescue of mitochondrial mutant cells in low glucose, primary screen, MELAS cybrids, Rieske KO mouse fibroblasts, CellTiter-Glo (AID 1508586;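 active = mean z-score across replicates of 1.96 or higher in either the MELAS or the Rieske mutant cell line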;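 also: z relative to plate mean and SD of compound and empty wells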)
[12] = ovarian cancer cell viability with rucaparib, profiling panel, oncology-focused library, rucaparib conditional (AID 1508598); details: patient-derived ovarian cancer cells, CellTiter-Glo viability, 144 h, stronger effect = lower value
[13] = modifiers of HSF1 nuclear foci, imaging, Selleck Cancer Library (AID 1347162; in the data active = plate-normalised HSF1 focus index below about 0.46); details: human cells, at 10 µM; SSMD: measured here: HSF1 foci SSMD mean; cell count: measured here: cell number; plate-normalised HSF1 focus index: stronger effect = lower value
[14] = stronger effect = lower value, cell number ratio, induced over uninduced
[15] = measured here: relative caspase fold change +Dox/-Dox
[16] = measured here: total cells with miR-34 induction, stronger effect = lower value
[17] = measured here: total cells without miR-34 induction
[18] = MELAS cybrid survival, CellTiter-Glo 48 h, stronger effect = higher value
[19] = Rieske KO mouse fibroblast survival, CellTiter-Glo 72 h
[20] = at 0.000305 µM, OCI-C5x cells, with rucaparib 10 µM, 100% = cells with rucaparib alone
[21] = at 0.000305 µM, OCI-C5x cells, without rucaparib
[22] = at 0.000305 µM, OCI-P5x cells, with rucaparib 20 µM, 100% = cells with rucaparib alone
[23] = at 0.000305 µM, OCI-P5x cells, without rucaparib
[24] = at 0.00122 µM, OCI-C5x cells, with rucaparib 10 µM, 100% = cells with rucaparib alone
[25] = at 0.00122 µM, OCI-C5x cells, without rucaparib
[26] = at 0.00122 µM, OCI-P5x cells, with rucaparib 20 µM, 100% = cells with rucaparib alone
[27] = at 0.00122 µM, OCI-P5x cells, without rucaparib
[28] = at 0.00488 µM, OCI-C5x cells, with rucaparib 10 µM, 100% = cells with rucaparib alone
[29] = at 0.00488 µM, OCI-C5x cells, without rucaparib
[30] = at 0.00488 µM, OCI-P5x cells, with rucaparib 20 µM, 100% = cells with rucaparib alone
[31] = at 0.00488 µM, OCI-P5x cells, without rucaparib
[32] = at 0.0195 µM, OCI-C5x cells, with rucaparib 10 µM, 100% = cells with rucaparib alone
[33] = at 0.0195 µM, OCI-C5x cells, without rucaparib
[34] = at 0.0195 µM, OCI-P5x cells, with rucaparib 20 µM, 100% = cells with rucaparib alone
[35] = at 0.0195 µM, OCI-P5x cells, without rucaparib
[36] = at 0.0781 µM, OCI-C5x cells, with rucaparib 10 µM, 100% = cells with rucaparib alone
[37] = at 0.0781 µM, OCI-C5x cells, without rucaparib
[38] = at 0.0781 µM, OCI-P5x cells, with rucaparib 20 µM, 100% = cells with rucaparib alone
[39] = at 0.0781 µM, OCI-P5x cells, without rucaparib
[40] = at 0.313 µM, OCI-C5x cells, with rucaparib 10 µM, 100% = cells with rucaparib alone
[41] = at 0.313 µM, OCI-C5x cells, without rucaparib
[42] = at 0.313 µM, OCI-P5x cells, with rucaparib 20 µM, 100% = cells with rucaparib alone
[43] = at 0.313 µM, OCI-P5x cells, without rucaparib
[44] = at 1.25 µM, OCI-C5x cells, with rucaparib 10 µM, 100% = cells with rucaparib alone
[45] = at 1.25 µM, OCI-C5x cells, without rucaparib
[46] = at 1.25 µM, OCI-P5x cells, with rucaparib 20 µM, 100% = cells with rucaparib alone
[47] = at 1.25 µM, OCI-P5x cells, without rucaparib
[48] = at 5 µM, OCI-C5x cells, with rucaparib 10 µM, 100% = cells with rucaparib alone
[49] = at 5 µM, OCI-C5x cells, without rucaparib
[50] = at 5 µM, OCI-P5x cells, with rucaparib 20 µM, 100% = cells with rucaparib alone
[51] = at 5 µM, OCI-P5x cells, without rucaparib

NC(=O)c1ccc(N(C(N)=O)c2c(F)cccc2F)nc1-c1ccc(F)cc1F
-0.467: z-score [11, 19]
9290: cell count [10, 16]
0.736: fold change [10, 15]
inactive: outcome [1] | outcome [2] | outcome [3] | outcome [4] | outcome [5] | outcome [6] | outcome [7] | outcome [8] | outcome [9] | fold change [10, 14] 0.9 | z-score [11, 18] -0.391
10300: cell count [10, 17]

C=CC(=O)N1CCC[C@@H](n2nc(-c3ccc(Oc4ccccc4)cc3)c3c(N)ncnc32)C1
active: AC50 [1] 5.9 µM | AC50 [2] 18.7 µM | AC50 [3] 23.5 µM | AC50 [4] 5.26 µM | AC50 [5] 20.9 µM | AC50 [6] 9.34 µM | AC50 [7] 16.6 µM | AC50 [8] 16.6 µM | viability [12, 20] 99.2% | viability [12, 22] 88.6% | viability [12, 23] 94.3% | viability [12, 26] 77.7% | viability [12, 27] 48.3% | viability [12, 30] 95.6% | viability [12, 34] 93.8% | viability [12, 38] 86.9% | viability [12, 42] 86.1% | viability [12, 43] 91.8% | viability [12, 46] 92.3% | viability [12, 47] 93.7% | viability [12, 50] 57.3% | viability [12, 51] 88.7%
inactive: outcome [9] | viability [12, 21] 119% | viability [12, 24] 108% | viability [12, 25] 118% | viability [12, 28] 106% | viability [12, 29] 108% | viability [12, 31] 103% | viability [12, 32] 112% | viability [12, 33] 112% | viability [12, 35] 103% | viability [12, 36] 114% | viability [12, 37] 111% | viability [12, 39] 100% | viability [12, 40] 112% | viability [12, 41] 120% | viability [12, 44] 108% | viability [12, 45] 125% | viability [12, 48] 113% | viability [12, 49] 121%

Cc1ccccc1C(C(=O)NC1CCCCC1)N(C(=O)Cn1ccnc1C)c1cccc(F)c1 (stereo not drawn)
0.11: z-score [11, 19]
8020: cell count [10, 16]
0.447: fold change [10, 15]
inactive: outcome [1] | outcome [2] | outcome [3] | outcome [4] | outcome [5] | outcome [6] | outcome [7] | outcome [8] | outcome [9] | fold change [10, 14] 0.844 | z-score [11, 18] 0.145
9500: cell count [10, 17]

c1ccc(CNc2nc(NCc3ccccc3)c3ccccc3n2)cc1
-0.855: z-score [11, 19]
3510: cell count [10, 16]
inactive: fold change [10, 14] 0.814 | z-score [11, 18] -0.415
4310: cell count [10, 17]
0.477: fold change [10, 15]
active: AC50 [1] 14.8 µM | AC50 [2] 7.43 µM | AC50 [3] 23.5 µM | AC50 [4] 20.9 µM | AC50 [5] 16.6 µM | AC50 [6] 9.34 µM | AC50 [7] 23.5 µM | AC50 [8] 10.5 µM | IC50 [9] 29.5 µM

Cn1c(=O)c(F)c(Nc2ccc(I)cc2F)c2c(=O)n(C[C@@H](O)CO)cnc21
active: AC50 [1] 0.0661 µM | AC50 [2] 0.264 µM | AC50 [3] 0.235 µM | AC50 [4] 3.32 µM | AC50 [5] 0.132 µM | AC50 [6] 0.295 µM | AC50 [8] 0.0661 µM | IC50 [9] 1.86 µM | viability [12, 22] 96.8% | viability [12, 26] 81.5% | viability [12, 27] 78.8% | viability [12, 30] 69% | viability [12, 31] 76.3% | viability [12, 34] 59.1% | viability [12, 35] 66.1% | viability [12, 36] 88.1% | viability [12, 38] 54.4% | viability [12, 39] 64.1% | viability [12, 40] 86.7% | viability [12, 41] 88.4% | viability [12, 42] 43.7% | viability [12, 43] 47.9% | viability [12, 44] 58.9% | viability [12, 45] 92.3% | viability [12, 46] 34.4% | viability [12, 47] 38.4% | viability [12, 48] 49.3% | viability [12, 49] 61.2% | viability [12, 50] 2.17% | viability [12, 51] 26.7%
1.8: SSMD [13]
inactive: outcome [7] | plate-normalised HSF1 focus index [13] 1.1 | viability [12, 20] 107% | viability [12, 21] 128% | viability [12, 23] 106% | viability [12, 24] 102% | viability [12, 25] 116% | viability [12, 28] 104% | viability [12, 29] 118% | viability [12, 32] 102% | viability [12, 33] 111% | viability [12, 37] 103%
7260: cell count [13]

COc1cc2c(cc1OC)C1CC(=O)C(CC(C)C)CN1CC2 (stereo not drawn)
0.689: fold change [10, 15]
inactive: outcome [1] | outcome [2] | outcome [3] | outcome [4] | outcome [5] | outcome [6] | outcome [7] | outcome [8] | outcome [9] | fold change [10, 14] 0.996
9770: cell count [10, 16]
9800: cell count [10, 17]

CCNC(=O)c1noc(-c2cc(C(C)C)c(O)cc2O)c1-c1ccc(CN2CCOCC2)cc1
inactive: outcome [9] | fold change [10, 14] 1.03 | plate-normalised HSF1 focus index [13] 1.08 | viability [12, 20] 136% | viability [12, 21] 129% | viability [12, 23] 112% | viability [12, 24] 131% | viability [12, 25] 137%
active: AC50 [1] 0.0166 µM | AC50 [2] 0.105 µM | AC50 [3] 0.0743 µM | AC50 [4] 0.0526 µM | AC50 [5] 0.0332 µM | AC50 [6] 0.0118 µM | AC50 [7] 4.69 µM | AC50 [8] 0.0209 µM | z-score [11, 18] 2.88 | viability [12, 22] 98% | viability [12, 26] 69.1% | viability [12, 27] 97.9% | viability [12, 28] 29.2% | viability [12, 29] 12.3% | viability [12, 30] 13.9% | viability [12, 31] 5.95% | viability [12, 32] 9.68% | viability [12, 33] 9.96% | viability [12, 34] 6.4% | viability [12, 35] 4.69% | viability [12, 36] 9.48% | viability [12, 37] 9.56% | viability [12, 38] 6.42% | viability [12, 39] 4.47% | viability [12, 40] 8.98% | viability [12, 41] 9.43% | viability [12, 42] 5.55% | viability [12, 43] 3.94% | viability [12, 44] 10.6% | viability [12, 45] 9.54% | viability [12, 46] 4.83% | viability [12, 47] 3.83% | viability [12, 48] 9.11% | viability [12, 49] 9.15% | viability [12, 50] 3.61% | viability [12, 51] 2.59%
0.0253: z-score [11, 19]
7410: cell count [13]
2.25: SSMD [13]
1290: cell count [10, 17]
0.796: fold change [10, 15]
1340: cell count [10, 16]
